In PubChem BioAssay (Tox21):
Records with an inconclusive call do not appear. Values without a mark were called inactive. Activity calls are given as the source filed them. Calls come from the whole dose curve.

assay: qHTS assay to identify small molecule antagonists of the sonic hedgehog signaling (Shh) pathway (AID 1259369); conditions: NIH/3T3 Gli1-Luc reporter, Shh antagonist, luminescence 24 h; series mostly up to 92.4 µM; activity change, negative = inhibition: at the top concentration; note: nearly all actives have a fitted effect of over 45% in size
Description: U.S. Tox21 Program National Center for Advancing Translational Sciences [NCATS] NIH Chemical Genomics Center [NCGC] U.S. Environmental Protection Agency [EPA] National Institutes of Environmental Health Sciences [NIEHS] National Toxicology Program [NTP] U.S. Food and Drug Administration [FDA] Tox21 Assay Overview: The sonic hedgehog (Shh) pathway is essential for normal embryonic development. Dysregulation of the Shh pathway can cause severe developmental defects in organs. Therefore chemicals that interfere with the pathway are potential developmental toxicants. A cell line designated 3T3Gli1-Luc (DMB/OARSA/CFSAN/FDA, Laurel, MD), a NIH/3T3 derived clone containing stably integrated Gli1-Luc reporter is used to detect chemical interference of the Shh pathway, by changes in the expression of the firefly Luc gene under the control of the Gli1 transcriptional response element. This cell line was used to screen Tox21 libraries for identifying and prioritizing the potential developmental toxicants that interfere Shh pathway. Conditioned medium-stimulated mode was used to screen for chemicals inhibiting Shh signaling.
Tox21 Assay Protocol Summary: 3T3 Gli1-Luc cells were dispensed at 2,000 per well in 5uL of culture medium into white solid bottom 1536-well plates (Greiner Bio-One, Monroe, NC) using a Multidrop Combi (Thermo Scientific, Waltham, MA) dispenser. The assay plates were incubated at 37 C and 5% CO2 for 4hr, and then 23nL of compounds dissolved in DMSO and positive control were transferred using a Pintool station (Wako, San Diego, CA). The compound transfer was followed by the addition of 1ul conditioned medium or assay buffer using two separate tips of Flying Reagent Dispenser (FRD, Aurora Discovery, San Diego, CA). The assay plates were incubated at 37C and 5% CO2 for 24hr. For luciferase read, 4uL of Amplite Luciferase reporter gene assay reagent (AAT Bioquest, Inc. Sunnyvale, CA) was added to each well of the assay plates using FRD and incubated at room temperature for 30min. The luminescence signal was measured using a ViewLux plate reader (Perkin Elmer, Shelton, CT).
% is set by controls: 0 for no effect and ±100 for the full control effect; potency is the fitted concentration of half-maximal effect.

Going from `CCCCCCCCCCCCCCCCOS(=O)(=O)O` to `C[N+](C)(C)CCOC(=O)CCC(=O)OCC[N+](C)(C)C`, the “activity change, negative = inhibition” value falls from 24.8% [at 42.5 µM] to 0.521% [at 42.5 µM].

Going from `CCCC(=O)Nc1ccc(O)c(C(C)=O)c1` to `COc1ccc2cccc(CCNC(C)=O)c2c1`, the “activity change, negative = inhibition” value rises from -11.9% [at 42.5 µM] to -11% [at 42.5 µM].

Going from `COc1ccc(C(=O)N2CCN(CC(=O)N3CCOCC3)CC2)cc1` to `O=C(c1ccc(F)cc1)C1CCN(CCn2c(=S)[nH]c3ccccc3c2=O)CC1`, the “activity change, negative = inhibition” value falls from 7.71% [at 42.5 µM] to -32.7% [at 42.5 µM].

Compared with `c1ccc(C(O[C@H]2CCCN(CCc3ccc4c(c3)OCO4)C2)c2ccccc2)cc1`, `O=C1c2ccccc2S(=O)(=O)N1CCCCN1CCN(c2ncccn2)CC1` is higher in “activity change, negative = inhibition” value: -19.7% [at 42.5 µM] for the first, -10.4% [at 42.5 µM] for the second.

Going from `O=C(O)C(S)C(S)C(=O)O` (stereo not given) to `CNC(=O)CN(CCN(CCN(CC(=O)[O-])CC(=O)NC)CC(=O)[O-])CC(=O)[O-].O.[Gd+3]`, the “activity change, negative = inhibition” value falls from 17.2% [at 42.5 µM] to -0.209% [at 42.5 µM].

Compared with `Cc1ncc(CO)c(C=O)c1O`, `C[C@@H]1C[C@H]2[C@@H]3CCC4=CC(=O)C=C[C@]4(C)[C@@]3(F)[C@@H](O)C[C@]2(C)[C@@]1(O)C(=O)COC(=O)c1ccncc1` is lower in “activity change, negative = inhibition” value: 18.8% [at 42.5 µM] for the first, 3.22% [at 42.5 µM] for the second.

For `OC(C#CCN1CCCC1)(c1ccccc1)c1ccccc1`, the Potency was 3.76 µM (active).
For `CC(CC=O)c1ccccc1` (stereo not given), the Potency was 54.5 µM (active).
For `Cn1c(=O)cc(Oc2ccc(F)cc2F)c2cnc(NCC(C)(C)O)nc21`, the Potency was 27.3 µM (active).
For `O=C1[C@H]2CCCC[C@H]2C(=O)N1CCCCN1CCN(c2nsc3ccccc23)CC1`, the Potency was 23.7 µM (active).
In the case of `CC(C)=CCC/C(C)=C/CC/C(C)=C/CO`, the Potency is reported as 43.3 µM (active).
For `CC(C)C[C@H]1C(=O)N2CCC[C@H]2[C@]2(O)O[C@](NC(=O)[C@@H]3C=C4c5cccc6[nH]c(Br)c(c56)C[C@H]4N(C)C3)(C(C)C)C(=O)N12`, the Potency was 5.19 µM (active).
In the case of `COc1ccc(-c2nc3ccc(C4=NNC(=O)CC4C)cc3[nH]2)cc1` (stereo not given), the Potency is reported as 8.41 µM (active).
In the case of `CCCCCCCCCCO[C@@H]1O[C@H](CO)[C@@H](O)[C@H](O)[C@H]1O`, the Potency is reported as 61.1 µM (active).
For `O[C@@H](COc1cccc2ncccc12)CN1CCN(C2c3ccccc3[C@@H]3[C@H](c4ccccc42)C3(F)F)CC1` (stereo not given in full), the Potency was 13.3 µM (active).

Compared with `COC(C)OC`, `COc1cc(Cl)c(OC)cc1N` is lower in “activity change, negative = inhibition” value: -0.164% for the first, -40.1% for the second.

Compared with `CCCCCCCCCOS(=O)(=O)O`, `CCCCCCCCO[C@@H]1O[C@H](CO)[C@@H](O)[C@H](O)[C@H]1O` is lower in “activity change, negative = inhibition” value: 17.1% for the first, -2.78% for the second.

First: CCCCCCCCCCCc1ccccc1
Second: CCCCC(CC)COC(=O)CCCCCCCCC(=O)OCC(CC)CCCC (stereo not given)
The “activity change, negative = inhibition” value of the first is higher: 19.3% for the first, 4.13% for the second.

Compared with `c1cc(CCCc2ccncc2)ccn1`, `c1ccc(-c2ccccn2)nc1` is higher in “activity change, negative = inhibition” value: -26.5% for the first, 0.43% for the second.

First: O=C(Cl)c1cc(C(=O)Cl)cc(C(=O)Cl)c1
Second: O=C(O)c1ccco1
The “activity change, negative = inhibition” value of the first is higher: 0.666% for the first, 0% for the second.

Compared with `CCOC(=O)Cc1cccc2ccccc12`, `CCCCC(CC)COC(=O)COc1ccc(Cl)cc1Cl` (stereo not given) is lower in “activity change, negative = inhibition” value: 10.5% for the first, -1.71% for the second.

Going from `CN(C)c1ccc(CCO)cc1` to `COc1cc(Cl)ccc1Oc1ccc(Cl)cc1Cl`, the “activity change, negative = inhibition” value rises from 5.95% to 7.23%.

Compared with `N=c1ccn2c(n1)O[C@H]1[C@H](O)[C@@H](CO)O[C@H]12`, `O=[N+]([O-])c1ccc2[nH]ncc2c1` is lower in “activity change, negative = inhibition” value: 3.51% for the first, -3.65% for the second.

First: C=CCOC(=O)CCC1CCCCC1
Second: C1CCCNCCC1
The “activity change, negative = inhibition” value of the first is lower: 6.03% for the first, 24.5% for the second.

For `C=CC1CC2C=CC1C2` (stereo not given), the “activity change, negative = inhibition” value was 3.43%.
